Measured values published in PubChem BioAssay.
Activity calls are given as the source filed them.

Assay: HepG2 liver cancer cell viability effects, profiling panel, resazurin fluorescence, 24 h, PK04 Diversity Set (AID 1172); also: test concentration not given here
Conditions: higher = more signal

Row | Structure (SMILES) | z-score
1 | C=CCNC(=O)[C@H]1[C@@H]2C(=O)O[C@@H](c3ccccc3)[C@@H](c3ccccc3)N2[C@@H](c2ccc(OCCO)cc2)[C@]12C(=O)N(C(=O)OCCOC)c1ccc(C#CCC(C(=O)OC)C(=O)OC)cc12 | -0.181
2 | C=CCOC(=O)[C@@H]1[C@H]2C(=O)O[C@H](c3ccccc3)[C@H](c3ccccc3)N2[C@H](c2ccc(OCCOC(=O)[C@@H]3C[C@@H]4C(=O)N[C@@H](CC(C)C)C(=O)N4[C@@H]3c3ccc(O)cc3)cc2)[C@@]12C(=O)Nc1ccc(I)cc12 | 0.438
3 | COC(=O)[C@@]1(Cc2ccc(F)cc2)[C@H]2c3cc(C(=O)N4CCCC4)n(C[C@H](O)CO)c3C[C@H]2CN1C(=O)c1ccccc1 | -0.462
4 | COc1cc2c(cc1O)C(C)N(Cc1sc3ccccc3c1Cl)CC2 (stereo not given) | 0.311
5 | Cc1ccc(S(=O)(=O)N2[C@@H](c3ccccc3)C(C(=O)O)=CC[C@H]2c2ccc(F)cc2)cc1 | 0.0445
6 | C=C(C(=O)CC[C@@H](OC(=O)c1ccccc1-c1ccccc1C(=O)O)c1ccc(OCCO)cc1)C(C)C | -0.304
7 | C=CC[C@H](OC(=O)Nc1ccc(SC)cc1)c1ccc(O)c(F)c1 | -0.124
8 | O=C1c2ccccc2[C@@]2(Cc3ccccc3N(CC(F)(F)F)C2=O)[C@H](c2ccc(CO)cc2)N1Cc1ccccc1 | -0.584
9 | C#CCN(C(=O)OC(C)(C)C)[C@H](CO)c1ccccc1 | 0.739
10 | COC(=O)[C@@]1(Cc2ccc(F)cc2)[C@H]2c3cc(C(=O)N4CCCC4)n(CCc4c[nH]c5cc(F)ccc45)c3C[C@H]2CN1C(=O)c1ccccc1 | 0.182
11 | CC[C@@H]1C=C(C(=O)O)[C@H](c2cccc(Cl)c2)N1S(=O)(=O)c1ccc(C)cc1 | -0.722
12 | C=CCNC(=O)[C@@H]1[C@H]2C(=O)O[C@H](c3ccccc3)[C@H](c3ccccc3)N2[C@H](c2ccc(OCCO)cc2)[C@@]12C(=O)N(C(=O)OCCOC)c1ccccc12 | 0.0303
13 | COCCCNC(=O)[C@@]1(CCC(=O)OC(C)(C)C)N=C(c2ccc(OCCCO)cc2)O[C@H]1c1ccccc1 | -0.464
14 | CC(C)C[C@@H]1NC(=O)[C@@H]2C[C@H](C(=O)NCCCCCCNC(=O)CS)[C@H](c3ccc(O)cc3)N2C1=O | 0.0799
15 | C=C(COC)/C(=C/C[C@@H](OC(=O)c1ccncc1)c1ccccc1OCCO)c1cnc2ccccc2c1 | -0.567
16 | C=C(C(=O)CC[C@H](OC(=O)c1ccccc1-c1ccccc1C(=O)O)c1ccc(OCCO)cc1)C(C)C | 0.0716
17 | COC(=O)Cn1c(C(=O)N(C)C)cc2c1C[C@H]1CN(C(=O)c3ccccc3)[C@@](Cc3ccccc3)(C(=O)OC)[C@@H]21 | 0.971
18 | COc1cc(Cc2cc3c(c(-c4ccccc4)n2)[Si](C(C)C)(C(C)C)OC3)cc(OC)c1OC | 0.233
19 | [N-]=[N+]=NCc1ccccc1[C@H]1OC(c2ccc(OCCCO)cc2)=N[C@@]1(Cc1ccccc1N=[N+]=[N-])C(=O)O | 0.539
20 | COC(=O)c1c2oc(c1C(=O)OC)C(=O)N[C@H](Cc1ccccc1)Cn1cc(nn1)C1(CCCCC1)NC(=O)N[C@H](CO)CC2 | 0.483
21 | CC(C)N1CC=CC23O[C@@H]4/C=C\CCCOC(=O)C4[C@H]2C(=O)N(C(C)CO)[C@@H]3C1=O (stereo not given in full) | 0.876
22 | O=C1C2C=CC(C(O)C3CCCCC3)N(Nc3ccccc3F)C2C(=O)N1c1ccccc1 (stereo not given) | -1.87
23 | CC1CC/C=C\[C@H]2OC34C=CCN(C(C)C)C(=O)[C@H]3N(C(C)CO)C(=O)[C@@H]4C2C(=O)O1 (stereo not given in full) | 0.741
24 | CC(C)(C)OC(=O)CC[C@@]1(C(N)=O)N=C(c2ccc(OCCCO)cc2)O[C@@H]1c1ccccc1CN=[N+]=[N-] | 0.372
25 | O=C(NC1CC1)[C@@H]1c2ccccc2C(=O)N(C2CCCCC2)[C@H]1c1ccc(CO)cc1 | -0.358
26 | COc1ccc(CCNC(=O)[C@@]2(c3ccc([N+](=O)[O-])cc3)CC(=O)N(C3CCCCC3)[C@@H]2c2ccc(CO)cc2I)cc1 | -1.29
27 | C=C(COC)C(=O)CC[C@@H](OC(=O)c1ccccc1-c1ccccc1C(=O)O)c1ccccc1OCCO | 0.078

Assay: basal S. cerevisiae growth modulation, no modifier, primary screen, OD600, strain BY4716, 24 h, basal condition (AID 1173)
Conditions: OD600, 24 h, higher = more signal, called active from +8 up or from −8 down

Row | Structure (SMILES) | z-score
28 | COCCOC(=O)N1C(=O)[C@@]2(c3cc(C#CCCO)ccc31)[C@H](C(=O)N1CCN(c3ncccn3)CC1)[C@H]1C(=O)O[C@H](c3ccccc3)[C@H](c3ccccc3)N1[C@@H]2c1ccc(OCCO)cc1 | 2.7 (inactive)
29 | CC[C@@H](O[Si](C#C[Si](C(C)C)(C(C)C)C(C)C)(C(C)C)C(C)C)c1cn(Cc2cccc(Cl)c2)nn1 | 1.42 (inactive)
30 | COCCOC(=O)N1C(=O)[C@@]2(c3cc(C#CCC(C(=O)OC)C(=O)OC)ccc31)[C@H](c1ccc(O)cc1)N1[C@H](c3ccccc3)[C@H](c3ccccc3)OC(=O)[C@H]1[C@@H]2C(=O)N1CCc2cc(OC)c(OC)cc2C1 | -0.672 (inactive)
31 | Cc1ccc(S[C@]2(C(=O)NCCN3CCOCC3)CC(=O)N(C(C)C)[C@@H]2c2ccc(CO)cc2I)cc1 | -3.26 (inactive)
32 | CC(C)c1ccc(NN2C(C(O)c3ccccc3)C=CC3C(=O)N(c4ccccc4)C(=O)C32)cc1 (stereo not given) | -1.79 (inactive)
33 | CC(C)C(=C=CC[C@H](O)c1cccc(OCCO)c1)C[C@H](O)c1ccccn1 | 0.589 (inactive)
34 | COCCOC(=O)N1C(=O)[C@@]2(c3cc(C#CCNC(N)=O)ccc31)[C@H](c1ccc(O)cc1)N1[C@H](c3ccccc3)[C@H](c3ccccc3)OC(=O)[C@H]1[C@@H]2C(=O)N1CCc2cc(OC)c(OC)cc2C1 | 1.66 (inactive)
35 | [N-]=[N+]=NCc1ccccc1[C@H]1OC(c2ccc(OCCCO)cc2)=N[C@@]1(Cc1ccccc1N=[N+]=[N-])C(=O)N1CCOCC1 | -0.783 (inactive)
36 | C=C(CCCC)/C(=C/C[C@@H](OC(C)=O)c1cccc(OCCO)c1)c1cc(C(=O)OC)ccc1OC | 1.12 (inactive)
37 | C=CCNC(=O)[C@H]1[C@@H]2C(=O)O[C@@H](c3ccccc3)[C@@H](c3ccccc3)N2[C@@H](c2ccc(OCCO)cc2)[C@]12C(=O)N(C(=O)OCCOC)c1ccc(C#CCC(C(=O)OC)C(=O)OC)cc12 | 1.71 (inactive)
38 | C=CCOC(=O)[C@@H]1[C@H]2C(=O)O[C@H](c3ccccc3)[C@H](c3ccccc3)N2[C@H](c2ccc(OCCOC(=O)[C@@H]3C[C@@H]4C(=O)N[C@@H](CC(C)C)C(=O)N4[C@@H]3c3ccc(O)cc3)cc2)[C@@]12C(=O)Nc1ccc(I)cc12 | 0.893 (inactive)
39 | COC(=O)[C@@]1(Cc2ccc(F)cc2)[C@H]2c3cc(C(=O)N4CCCC4)n(C[C@H](O)CO)c3C[C@H]2CN1C(=O)c1ccccc1 | 0.897 (inactive)
40 | COc1cc2c(cc1O)C(C)N(Cc1sc3ccccc3c1Cl)CC2 (stereo not given) | -0.961 (inactive)
41 | Cc1ccc(S(=O)(=O)N2[C@@H](c3ccccc3)C(C(=O)O)=CC[C@H]2c2ccc(F)cc2)cc1 | -0.93 (inactive)
42 | C=C(C(=O)CC[C@@H](OC(=O)c1ccccc1-c1ccccc1C(=O)O)c1ccc(OCCO)cc1)C(C)C | -1.3 (inactive)
43 | C=CC[C@H](OC(=O)Nc1ccc(SC)cc1)c1ccc(O)c(F)c1 | -15.5 (active)
44 | O=C1c2ccccc2[C@@]2(Cc3ccccc3N(CC(F)(F)F)C2=O)[C@H](c2ccc(CO)cc2)N1Cc1ccccc1 | 0.714 (inactive)

Row | Structure (SMILES) | z-score
45 | C#CCN(C(=O)OC(C)(C)C)[C@H](CO)c1ccccc1 | -7.87 (inactive)
46 | COC(=O)[C@@]1(Cc2ccc(F)cc2)[C@H]2c3cc(C(=O)N4CCCC4)n(CCc4c[nH]c5cc(F)ccc45)c3C[C@H]2CN1C(=O)c1ccccc1 | 1.7 (inactive)
47 | CC[C@@H]1C=C(C(=O)O)[C@H](c2cccc(Cl)c2)N1S(=O)(=O)c1ccc(C)cc1 | -0.423 (inactive)
48 | C=CCNC(=O)[C@@H]1[C@H]2C(=O)O[C@H](c3ccccc3)[C@H](c3ccccc3)N2[C@H](c2ccc(OCCO)cc2)[C@@]12C(=O)N(C(=O)OCCOC)c1ccccc12 | 1.98 (inactive)
49 | COCCCNC(=O)[C@@]1(CCC(=O)OC(C)(C)C)N=C(c2ccc(OCCCO)cc2)O[C@H]1c1ccccc1 | 1.12 (inactive)
50 | CC(C)C[C@@H]1NC(=O)[C@@H]2C[C@H](C(=O)NCCCCCCNC(=O)CS)[C@H](c3ccc(O)cc3)N2C1=O | -0.295 (inactive)
51 | C=C(COC)/C(=C/C[C@@H](OC(=O)c1ccncc1)c1ccccc1OCCO)c1cnc2ccccc2c1 | -0.0618 (inactive)
52 | C=C(C(=O)CC[C@H](OC(=O)c1ccccc1-c1ccccc1C(=O)O)c1ccc(OCCO)cc1)C(C)C | -1.02 (inactive)
53 | COC(=O)Cn1c(C(=O)N(C)C)cc2c1C[C@H]1CN(C(=O)c3ccccc3)[C@@](Cc3ccccc3)(C(=O)OC)[C@@H]21 | 0.282 (inactive)
54 | COc1cc(Cc2cc3c(c(-c4ccccc4)n2)[Si](C(C)C)(C(C)C)OC3)cc(OC)c1OC | 0.299 (inactive)
55 | [N-]=[N+]=NCc1ccccc1[C@H]1OC(c2ccc(OCCCO)cc2)=N[C@@]1(Cc1ccccc1N=[N+]=[N-])C(=O)O | -4.15 (inactive)
56 | COC(=O)c1c2oc(c1C(=O)OC)C(=O)N[C@H](Cc1ccccc1)Cn1cc(nn1)C1(CCCCC1)NC(=O)N[C@H](CO)CC2 | -2.6 (inactive)
57 | CC(C)N1CC=CC23O[C@@H]4/C=C\CCCOC(=O)C4[C@H]2C(=O)N(C(C)CO)[C@@H]3C1=O (stereo not given in full) | -1.69 (inactive)
58 | O=C1C2C=CC(C(O)C3CCCCC3)N(Nc3ccccc3F)C2C(=O)N1c1ccccc1 (stereo not given) | -0.701 (inactive)
59 | CC1CC/C=C\[C@H]2OC34C=CCN(C(C)C)C(=O)[C@H]3N(C(C)CO)C(=O)[C@@H]4C2C(=O)O1 (stereo not given in full) | 0.306 (inactive)
60 | CC(C)(C)OC(=O)CC[C@@]1(C(N)=O)N=C(c2ccc(OCCCO)cc2)O[C@@H]1c1ccccc1CN=[N+]=[N-] | -0.0901 (inactive)
